Results filed as inconclusive are left out. The source made the active and inactive calls. The call rests on the fitted dose curve; in most records, active means well fitted cell-killing curve with a large enough effect in the repeat runs; inconclusive means weak or mixed curves, or effect the other way; inactive means flat fitted curve, though single readings scatter.
Experiment: cAMP Responsive Elements (CRE) small molecule antagonists, cell-based qHTS assay: qHTS cell viability counter screen (AID 2060913); further: nearly all actives have a fitted effect of over 40% in size
Details: CRE-bla HEK293T viability, CellTiter-Glo luminescence, 5 h; series mostly up to 92.4 µM; viability change, negative = cytotoxic: at the top concentration
Source text: U.S. Tox21 Program National Center for Advancing Translational Sciences [NCATS] Division of Preclinical Innovation [DPI] U.S. Environmental Protection Agency [EPA] National Institutes of Environmental Health Sciences [NIEHS] National Toxicology Program [NTP] U.S. Food and Drug Administration [FDA] Tox21 Assay Overview: CREB (cyclic-AMP Responsive Element Binding Protein) is a cellular transcription factor. It binds to certain DNA sequences called cAMP Responsive Elements (CRE) and regulates the transcription of the genes. […] This cell line can be used to find agonists/antagonists of the cyclic AMP signaling pathway. The activation of the report gene under culture conditions can be detected by fluorescence intensity. This cell line has been used to screen the Tox21 10K compound library to identify agonists that induce oxidative stress. The cytotoxicity of the Tox21 compound library against the CRE-bla cell line was tested in parallel by measuring the cell viability using CellTiter-Glo assay (Promega, Madison, WI) in the same wells.
Tox21 Assay Protocol Summary: CRE-bla Hek 293T cells were suspended in assay medium (DMEM containing 10% dialyzed FBS, 0.1 mM NEAA, 1 mM sodium pyruvate and 25 mM HEPES) and dispensed at 2,000 cells/4 uL /well into 1536-well black wall/clear bottom plates using a Multidrop Combi (ThermoFisher Scientific, Waltham, MA) dispenser. After the assay plates were incubated at 37 C/5% CO2 for 18 hrs, 23 nL of compounds dissolved in DMSO, positive controls or DMSO only was transferred to the assay plate by a pintool workstation (Kalypsys, San Diego, CA), followed by addition of 1 uL of 1.25uM NKH477 (0.25 uM as final concentration) in assay medium using a Flying Reagent Dispenser (Aurora Discovery, San Diego, CA). The plates were incubated at 37 C and 5% CO2 for 3 hrs. Then 1 uL of LiveBLAzer B/G FRET substrate (Invitrogen, Carlsbad, CA) was added to each well using Bioraptr Flying Reagent Dispenser (FRD, Aurora Discovery, San Diego, CA). The plates were incubated at room temperature for 2 h, then fluorescence intensities were measured using an Envision plate reader (PerkinElmer, Shelton, CT) at Excitation 405nm, Emission 460nm and 530nm. The % activity was determined from the ratio of 460nm/530nm. For cell viability readout that measures cytotoxicity, 4 uL /well of CellTiter-Glo reagent was added into the assay plates using Bioraptr FRD. After 30 min incubation at room temperature, the luminescence intensity in the assay plates was measured using a ViewLux (PerkinElmer, Shelton, CT) plate reader.
On the % scale 0 is the no-effect control and ±100 the full control effect; potency means the concentration at half of the fitted maximal effect.

SMILES	viability change, negative = cytotoxic	Potency
CC(=O)[C@]1(O)Cc2c(O)c3c(c(O)c2[C@@H](O[C@H]2C[C@H](N)[C@H](O)[C@H](C)O2)C1)C(=O)c1ccccc1C3=O	12.9% [at 42.5 µM] (inactive)	–
CCN1CCOCC1	-5.95% (inactive)	–
CC(C)COC(=O)c1ccccc1O	19.9% (inactive)	–
CCN(Cc1cccc(S(=O)(=O)O)c1)c1ccccc1	-4.56% (inactive)	–
CCCn1cnc2c1c(=O)n(CCCCC(C)=O)c(=O)n2C	0.469% [at 42.5 µM] (inactive)	–
c1ccc2ccccc2c1	–	inactive
CCC1=C[C@@H]2CN(C1)Cc1c([nH]c3ccccc13)[C@@](C(=O)OC)(c1cc3c(cc1OC)N(C)[C@H]1[C@@](O)(C(=O)OC)[C@H](OC(C)=O)[C@]4(CC)C=CCN5CC[C@]31[C@@H]54)C2	-9.12% [at 42.5 µM] (inactive)	–
Cc1ncc([N+](=O)[O-])n1C	–	inactive
O/N=C/C=N/O	1.28% (inactive)	–
N[C@@H]1CONC1=O	-1.56% [at 42.5 µM] (inactive)	–
CCCCCCCCOC(C)=O	-1.78% (inactive)	–
CCOC(=O)C1=C[C@]2(CC)CCCN3CCc4c(n1c1ccccc41)[C@@H]32	-0.897% [at 42.5 µM] (inactive)	–
Cc1cc(CCN2CCN(c3nsc4ccccc34)CC2)cc2c1NC(=O)CC2(C)C	–	68.6 µM (active)
C[C@]12CCC(=O)C=C1CC[C@@H]1[C@@H]2[C@@H](O)C[C@@]2(C)[C@H]1CC[C@]2(O)C(=O)CO	–	inactive
CNC(=O)NC	-7.64% (inactive)	–
C1CCC(SSC2CCCCC2)CC1	0.855% (inactive)	–
CCCNCCC	-4.33% (inactive)	–
CN(C)CCOc1ccccc1Cc1ccccc1	-10.7% [at 42.5 µM] (inactive)	–
CCOC(=O)Oc1ccc(CCNC(=O)[C@H](CCSC)NC(C)=O)cc1OC(=O)OCC	-1.42% [at 42.5 µM] (inactive)	–
Nc1nc2c(ncn2CCC(CO)CO)c(=O)[nH]1	6.08% [at 42.5 µM] (inactive)	–

SMILES	viability change, negative = cytotoxic	Potency
c1ccc(CCCc2ccccn2)cc1	0.169% (inactive)	–
CC(=O)N(O)CCCCCNC(=O)CCC(=O)N(O)CCCCCNC(=O)CCC(=O)N(O)CCCCCN	1.64% [at 42.5 µM] (inactive)	–
CCCCOC(=O)CCC(C)=O	1.09% (inactive)	–
CC(=O)Nc1cccc(N)c1	0.431% (inactive)	–
CCCN(CCC)c1c([N+](=O)[O-])cc(C(F)(F)F)c(N)c1[N+](=O)[O-]	-7.25% (inactive)	–
CC(C)(c1ccc(Oc2ccc(N)cc2)cc1)c1ccc(Oc2ccc(N)cc2)cc1	-6.91% (inactive)	–
NC(=S)NC(N)=S	-7.71% (inactive)	–
CC1=CC[C@H]2C[C@@H]1C2(C)C	–	inactive
CCC(=O)OCCOc1ccccc1	-0.167% (inactive)	–
NC(=O)N(O)[C@@H]1C=C[C@H](Oc2cccc(Oc3ccc(F)cc3)c2)C1	1.73% (inactive)	–
NC(=O)c1ccccc1C(N)=O	1.56% (inactive)	–
C=C(C)C(=O)OC1CC(C)CC(C)(C)C1 (stereo not given)	-0.374% (inactive)	–
CCC(=O)c1ccc(O)cc1	3.79% [at 42.5 µM] (inactive)	–
Cc1c[nH]c2ccccc12	-1.53% [at 42.5 µM] (inactive)	–
CC1(CN2CCC(n3c(=O)[nH]c4ccccc43)CC2)OCc2ccccc2-n2cccc21 (stereo not given)	-4.36% [at 42.5 µM] (inactive)	–
C=CCOc1nc(OCC=C)nc(OCC=C)n1	0.127% (inactive)	–
C=CCON/C(CCC)=C1\C(=O)CC(C)(C)C(C(=O)OC)=C1O	-1.73% (inactive)	–
C/C=C1/C(=O)C[C@H]2[C@@H]3CCC4=CC(=O)CC[C@]4(C)[C@H]3CC[C@]12C	-0.825% (inactive)	–
CN(C/C=C/C#CC(C)(C)C)Cc1cccc2ccccc12	-5.7% [at 42.5 µM] (inactive)	–
O=S(=O)(O)c1cc(O)c(O)c(S(=O)(=O)O)c1	-3.94% (inactive)	–

— PubChem BioAssay (Tox21)
